# Values without a mark were called inactive.
# What was measured:
# Experiment in all cases: log2 ratio of Biotin-Ahx-Ub-VS probe labelling (fragment/DMSO); higher = less target engagement (more negative = stronger competition), active = hit call of the paper (q ≤ 0.05, log2 ratio ≤ -1)
# Settings in all cases: compound concentration: 200 uM; treatment time: 3 h
# UniProt O00507 = biological target: UniProt O00507
# Method in brief: (§1)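 Triplicate samples of HEK293T lysate, 495 µg each, received fragment at 200 µM or vehicle for 3 h, followed by Biotin-Ahx-Ub-VS (0.5 µM final) for 1 h. After NeutrAvidin enrichment of labelled DUBs and LysC/trypsin digestion, peptides were run by diaPASEF LC-MS/MS. The values are average log2 fragment/vehicle ratios from global-median-normalised Spectronaut label-free quantities, tested by unpaired t-test on proteins having ≥2 unique peptides.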
# UniProt P51784 = biological target: UniProt P51784
# Method in brief: as §1
# UniProt Q5T2D3 = biological target: T1, UniProt Q5T2D3
# T1 sequence (whole entry): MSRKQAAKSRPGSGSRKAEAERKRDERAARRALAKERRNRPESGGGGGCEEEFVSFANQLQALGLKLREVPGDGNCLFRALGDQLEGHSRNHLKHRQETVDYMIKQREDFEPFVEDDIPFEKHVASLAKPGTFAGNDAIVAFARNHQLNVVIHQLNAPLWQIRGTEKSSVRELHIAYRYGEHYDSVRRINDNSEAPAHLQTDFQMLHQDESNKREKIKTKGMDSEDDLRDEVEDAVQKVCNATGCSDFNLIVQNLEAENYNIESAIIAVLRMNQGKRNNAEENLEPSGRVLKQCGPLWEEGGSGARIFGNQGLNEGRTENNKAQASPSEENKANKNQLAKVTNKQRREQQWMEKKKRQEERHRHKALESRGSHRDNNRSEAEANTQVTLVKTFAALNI
# Method in brief: as §1
# UniProt Q8TE49 = biological target: T2, UniProt Q8TE49
# T2 sequence (whole entry): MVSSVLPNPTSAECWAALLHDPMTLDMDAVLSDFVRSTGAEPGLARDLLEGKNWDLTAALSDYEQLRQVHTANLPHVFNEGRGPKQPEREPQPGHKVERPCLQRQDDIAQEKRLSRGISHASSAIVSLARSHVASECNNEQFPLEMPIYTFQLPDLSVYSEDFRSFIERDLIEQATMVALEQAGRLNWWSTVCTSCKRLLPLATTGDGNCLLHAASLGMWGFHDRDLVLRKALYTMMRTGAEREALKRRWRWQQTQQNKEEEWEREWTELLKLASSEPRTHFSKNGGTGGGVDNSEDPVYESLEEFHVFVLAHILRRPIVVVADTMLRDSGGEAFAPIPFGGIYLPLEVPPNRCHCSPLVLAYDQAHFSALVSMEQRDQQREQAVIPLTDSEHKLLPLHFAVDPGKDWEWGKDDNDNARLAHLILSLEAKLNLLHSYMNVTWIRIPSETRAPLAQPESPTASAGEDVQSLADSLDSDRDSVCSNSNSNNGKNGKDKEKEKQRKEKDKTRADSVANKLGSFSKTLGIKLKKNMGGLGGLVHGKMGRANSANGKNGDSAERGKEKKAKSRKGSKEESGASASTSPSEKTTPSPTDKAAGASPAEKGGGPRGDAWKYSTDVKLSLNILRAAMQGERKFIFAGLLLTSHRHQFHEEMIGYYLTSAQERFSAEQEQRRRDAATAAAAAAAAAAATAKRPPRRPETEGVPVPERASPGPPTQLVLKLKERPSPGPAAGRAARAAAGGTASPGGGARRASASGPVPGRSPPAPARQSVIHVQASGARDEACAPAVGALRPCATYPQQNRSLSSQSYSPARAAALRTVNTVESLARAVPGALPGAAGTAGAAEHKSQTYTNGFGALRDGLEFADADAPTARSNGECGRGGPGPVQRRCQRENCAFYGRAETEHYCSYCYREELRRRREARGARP
# Method in brief: as §1
# UniProt Q9P2H5 = biological target: T3, UniProt Q9P2H5
# T3 sequence (whole entry): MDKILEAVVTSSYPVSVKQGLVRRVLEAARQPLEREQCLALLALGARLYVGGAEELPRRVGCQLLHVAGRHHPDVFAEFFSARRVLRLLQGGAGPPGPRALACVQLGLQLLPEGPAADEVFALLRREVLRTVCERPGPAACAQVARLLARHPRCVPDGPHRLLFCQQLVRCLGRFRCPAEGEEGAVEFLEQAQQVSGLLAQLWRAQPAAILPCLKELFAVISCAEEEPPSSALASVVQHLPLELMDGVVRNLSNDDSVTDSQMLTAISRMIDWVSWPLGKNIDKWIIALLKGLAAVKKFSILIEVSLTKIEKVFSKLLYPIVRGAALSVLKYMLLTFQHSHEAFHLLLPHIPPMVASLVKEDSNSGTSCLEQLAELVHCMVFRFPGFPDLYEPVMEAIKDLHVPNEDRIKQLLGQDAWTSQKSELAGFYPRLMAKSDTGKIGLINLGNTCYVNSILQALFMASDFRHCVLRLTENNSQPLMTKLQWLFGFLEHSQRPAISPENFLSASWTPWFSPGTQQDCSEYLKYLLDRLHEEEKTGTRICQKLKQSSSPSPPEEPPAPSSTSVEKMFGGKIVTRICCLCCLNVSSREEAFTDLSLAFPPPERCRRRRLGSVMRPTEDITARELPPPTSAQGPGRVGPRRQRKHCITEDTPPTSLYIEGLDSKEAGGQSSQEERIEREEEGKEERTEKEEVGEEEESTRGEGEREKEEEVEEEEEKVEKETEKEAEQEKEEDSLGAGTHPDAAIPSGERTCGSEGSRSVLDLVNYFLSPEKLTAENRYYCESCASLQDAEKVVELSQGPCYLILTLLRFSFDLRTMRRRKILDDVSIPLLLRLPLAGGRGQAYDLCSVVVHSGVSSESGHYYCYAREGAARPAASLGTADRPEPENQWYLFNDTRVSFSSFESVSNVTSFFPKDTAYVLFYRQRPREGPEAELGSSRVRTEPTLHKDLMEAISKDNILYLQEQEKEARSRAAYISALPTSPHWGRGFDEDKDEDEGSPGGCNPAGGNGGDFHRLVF
# Method in brief: as §1
# UniProt Q9UGI0 = biological target: T4, UniProt Q9UGI0
# T4 sequence (whole entry): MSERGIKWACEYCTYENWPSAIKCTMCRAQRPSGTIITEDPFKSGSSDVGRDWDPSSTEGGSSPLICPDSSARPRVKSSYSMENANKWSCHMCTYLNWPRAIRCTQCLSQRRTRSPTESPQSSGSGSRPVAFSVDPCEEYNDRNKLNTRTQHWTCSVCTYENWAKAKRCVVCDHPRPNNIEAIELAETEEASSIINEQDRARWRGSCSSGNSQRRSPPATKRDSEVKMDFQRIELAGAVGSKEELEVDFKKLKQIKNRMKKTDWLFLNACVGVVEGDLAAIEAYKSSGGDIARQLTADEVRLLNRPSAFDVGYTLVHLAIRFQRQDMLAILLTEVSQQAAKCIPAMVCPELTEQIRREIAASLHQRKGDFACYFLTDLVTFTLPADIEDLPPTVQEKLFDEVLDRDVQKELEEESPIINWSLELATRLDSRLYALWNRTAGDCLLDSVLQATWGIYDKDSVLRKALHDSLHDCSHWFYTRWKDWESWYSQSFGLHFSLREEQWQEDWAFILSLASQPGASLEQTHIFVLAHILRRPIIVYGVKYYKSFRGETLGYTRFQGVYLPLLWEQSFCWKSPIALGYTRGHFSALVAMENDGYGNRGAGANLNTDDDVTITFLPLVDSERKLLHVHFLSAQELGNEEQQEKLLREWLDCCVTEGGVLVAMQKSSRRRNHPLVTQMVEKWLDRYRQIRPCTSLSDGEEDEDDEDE
# Method in brief: as §1
# YOD1 = biological target: T5, YOD1 (UniProt Q5VVQ6)
# T5 sequence (whole entry): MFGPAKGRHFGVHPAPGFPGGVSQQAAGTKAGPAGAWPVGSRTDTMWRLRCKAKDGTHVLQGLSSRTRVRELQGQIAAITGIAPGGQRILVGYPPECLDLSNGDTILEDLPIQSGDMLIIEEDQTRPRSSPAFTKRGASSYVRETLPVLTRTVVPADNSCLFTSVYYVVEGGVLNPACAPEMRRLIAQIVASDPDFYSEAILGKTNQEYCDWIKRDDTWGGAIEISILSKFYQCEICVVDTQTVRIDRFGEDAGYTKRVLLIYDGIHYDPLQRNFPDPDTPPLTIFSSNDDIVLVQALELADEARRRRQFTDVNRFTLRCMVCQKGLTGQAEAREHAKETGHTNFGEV
# Method in brief: as §1
# Sequence of UniProt P51784 (P51784 whole entry): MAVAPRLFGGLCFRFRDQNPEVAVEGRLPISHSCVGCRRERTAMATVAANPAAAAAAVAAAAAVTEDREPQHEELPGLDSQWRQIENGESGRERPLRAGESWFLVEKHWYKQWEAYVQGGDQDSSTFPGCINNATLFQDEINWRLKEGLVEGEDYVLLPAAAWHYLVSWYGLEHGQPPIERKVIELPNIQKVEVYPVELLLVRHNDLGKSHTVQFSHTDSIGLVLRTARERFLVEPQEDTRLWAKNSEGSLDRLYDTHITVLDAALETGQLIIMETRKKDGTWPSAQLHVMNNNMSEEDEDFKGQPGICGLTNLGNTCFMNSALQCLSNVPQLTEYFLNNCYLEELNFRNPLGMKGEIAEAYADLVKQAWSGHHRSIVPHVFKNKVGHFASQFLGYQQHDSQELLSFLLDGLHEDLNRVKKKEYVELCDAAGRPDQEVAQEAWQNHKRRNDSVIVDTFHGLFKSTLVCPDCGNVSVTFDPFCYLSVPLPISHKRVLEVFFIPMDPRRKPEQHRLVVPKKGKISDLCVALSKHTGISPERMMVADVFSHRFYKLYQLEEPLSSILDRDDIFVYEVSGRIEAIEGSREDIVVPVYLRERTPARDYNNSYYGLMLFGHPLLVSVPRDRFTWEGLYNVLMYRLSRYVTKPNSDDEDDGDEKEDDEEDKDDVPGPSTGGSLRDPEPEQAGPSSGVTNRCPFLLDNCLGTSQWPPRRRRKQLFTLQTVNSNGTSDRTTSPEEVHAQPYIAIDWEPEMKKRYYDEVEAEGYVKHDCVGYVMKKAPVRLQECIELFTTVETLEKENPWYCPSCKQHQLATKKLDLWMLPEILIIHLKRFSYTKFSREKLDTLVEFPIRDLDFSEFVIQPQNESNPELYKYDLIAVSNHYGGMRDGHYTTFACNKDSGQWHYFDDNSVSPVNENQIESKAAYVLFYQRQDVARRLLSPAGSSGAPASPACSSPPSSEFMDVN
# Sequence of UniProt O00507 (O00507 whole entry, the tested form may be a part): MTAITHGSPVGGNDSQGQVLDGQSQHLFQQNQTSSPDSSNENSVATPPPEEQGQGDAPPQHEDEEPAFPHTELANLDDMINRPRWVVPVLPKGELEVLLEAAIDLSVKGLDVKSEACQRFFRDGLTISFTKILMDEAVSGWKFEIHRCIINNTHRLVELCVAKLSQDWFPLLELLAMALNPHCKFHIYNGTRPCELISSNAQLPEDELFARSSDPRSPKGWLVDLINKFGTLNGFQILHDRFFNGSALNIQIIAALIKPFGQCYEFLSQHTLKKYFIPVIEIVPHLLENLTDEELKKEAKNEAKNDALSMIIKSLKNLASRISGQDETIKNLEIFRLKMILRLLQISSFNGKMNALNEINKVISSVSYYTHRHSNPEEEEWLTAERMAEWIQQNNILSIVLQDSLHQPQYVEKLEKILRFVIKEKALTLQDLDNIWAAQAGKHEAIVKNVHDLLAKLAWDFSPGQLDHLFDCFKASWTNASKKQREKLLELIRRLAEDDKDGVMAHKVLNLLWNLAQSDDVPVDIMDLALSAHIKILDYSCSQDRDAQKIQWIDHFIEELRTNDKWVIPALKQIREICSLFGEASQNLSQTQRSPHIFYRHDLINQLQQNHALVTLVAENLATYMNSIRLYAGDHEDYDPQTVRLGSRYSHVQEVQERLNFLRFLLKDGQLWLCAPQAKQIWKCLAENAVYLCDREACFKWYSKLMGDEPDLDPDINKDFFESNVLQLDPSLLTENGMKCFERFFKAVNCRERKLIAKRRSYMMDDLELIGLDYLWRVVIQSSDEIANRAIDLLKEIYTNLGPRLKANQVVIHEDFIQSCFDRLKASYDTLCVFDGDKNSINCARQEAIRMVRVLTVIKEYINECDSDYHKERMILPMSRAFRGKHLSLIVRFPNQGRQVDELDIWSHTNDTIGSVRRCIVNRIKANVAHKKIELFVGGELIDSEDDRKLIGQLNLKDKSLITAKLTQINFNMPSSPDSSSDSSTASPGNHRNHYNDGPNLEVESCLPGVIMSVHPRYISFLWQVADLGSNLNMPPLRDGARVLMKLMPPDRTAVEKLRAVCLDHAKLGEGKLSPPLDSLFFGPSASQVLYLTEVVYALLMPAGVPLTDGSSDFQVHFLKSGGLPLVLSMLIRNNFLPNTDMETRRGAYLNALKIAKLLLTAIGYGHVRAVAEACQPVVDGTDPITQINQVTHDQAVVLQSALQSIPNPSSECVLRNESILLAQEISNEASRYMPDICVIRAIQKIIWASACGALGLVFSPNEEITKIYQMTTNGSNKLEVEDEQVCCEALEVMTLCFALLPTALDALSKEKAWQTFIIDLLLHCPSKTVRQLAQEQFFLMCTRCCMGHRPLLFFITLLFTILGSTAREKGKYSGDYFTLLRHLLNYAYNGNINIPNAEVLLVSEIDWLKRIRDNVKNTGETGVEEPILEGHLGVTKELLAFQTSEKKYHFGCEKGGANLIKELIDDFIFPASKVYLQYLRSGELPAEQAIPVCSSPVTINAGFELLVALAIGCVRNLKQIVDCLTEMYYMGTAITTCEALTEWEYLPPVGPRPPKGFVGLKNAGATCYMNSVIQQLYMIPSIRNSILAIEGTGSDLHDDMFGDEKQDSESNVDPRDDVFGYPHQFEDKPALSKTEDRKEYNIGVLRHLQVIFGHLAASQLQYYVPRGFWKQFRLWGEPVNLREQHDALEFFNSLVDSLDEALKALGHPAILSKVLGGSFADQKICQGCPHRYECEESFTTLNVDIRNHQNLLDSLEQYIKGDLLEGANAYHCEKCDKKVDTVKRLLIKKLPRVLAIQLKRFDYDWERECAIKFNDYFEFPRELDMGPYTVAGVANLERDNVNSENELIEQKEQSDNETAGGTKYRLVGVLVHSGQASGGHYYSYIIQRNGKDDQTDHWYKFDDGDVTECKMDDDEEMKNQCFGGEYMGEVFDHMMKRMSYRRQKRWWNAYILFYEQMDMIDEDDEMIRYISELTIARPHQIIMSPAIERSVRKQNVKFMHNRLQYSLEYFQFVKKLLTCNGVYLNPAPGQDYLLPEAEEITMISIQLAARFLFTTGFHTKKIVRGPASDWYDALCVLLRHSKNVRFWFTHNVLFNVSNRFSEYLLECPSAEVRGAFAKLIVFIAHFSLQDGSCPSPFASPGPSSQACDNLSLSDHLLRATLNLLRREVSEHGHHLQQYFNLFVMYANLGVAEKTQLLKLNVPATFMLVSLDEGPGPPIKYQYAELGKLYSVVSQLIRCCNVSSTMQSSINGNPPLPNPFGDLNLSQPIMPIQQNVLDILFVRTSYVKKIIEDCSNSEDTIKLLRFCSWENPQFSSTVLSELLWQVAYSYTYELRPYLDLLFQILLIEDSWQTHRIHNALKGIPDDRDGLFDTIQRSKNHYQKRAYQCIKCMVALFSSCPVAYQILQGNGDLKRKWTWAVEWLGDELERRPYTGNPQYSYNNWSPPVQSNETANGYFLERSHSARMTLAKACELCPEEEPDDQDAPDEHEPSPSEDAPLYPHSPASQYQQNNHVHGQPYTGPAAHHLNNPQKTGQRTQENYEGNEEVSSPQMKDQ
Structure (SMILES),log2 ratio of Biotin-Ahx-Ub-VS probe labelling (UniProt O00507),log2 ratio of Biotin-Ahx-Ub-VS probe labelling (UniProt P51784),log2 ratio of Biotin-Ahx-Ub-VS probe labelling (UniProt Q5T2D3),log2 ratio of Biotin-Ahx-Ub-VS probe labelling (UniProt Q8TE49),log2 ratio of Biotin-Ahx-Ub-VS probe labelling (UniProt Q9P2H5),log2 ratio of Biotin-Ahx-Ub-VS probe labelling (UniProt Q9UGI0),log2 ratio of Biotin-Ahx-Ub-VS probe labelling (YOD1)
Cc1ccccc1C1(CNC(=O)CCl)CCOCC1,0.332,0.00427,-0.0687,-0.333,-0.221,-0.577,-0.0207
O=C(CCl)Nc1cc(Cl)ccc1-n1cncn1,-1.06 (active),-0.871,-0.95,-1.44 (active),-0.954,-1.05 (active),-1.12 (active)
O=C(CCl)N1CCN(c2nc3ccccc3o2)CC1,-0.666,-0.255,-0.0854,-0.515,-0.57,-0.691,-0.434
Cl.Cn1cnc2cc(CNC(=O)CCl)ccc21,0.245,-0.209,-0.0728,-0.354,-0.126,-0.308,0.0476
C/C(=C\CNC(=O)CCl)c1cnn(C)c1.Cl,-0.224,-0.391,-0.0109,-0.499,-0.465,-0.0207,-0.155
Cc1ccc(CC(CO)CNC(=O)CCl)cc1 (centres undefined),-0.3,-0.172,-0.293,-0.933,-0.149,-0.929,-0.164
Cc1nc(CN2CCCN(C(=O)CCl)CC2)no1.Cl,0.543,0.151,-0.111,0.0982,-0.193,0.143,0.273
Cc1ccc(N2CCC(NC(=O)CCl)C2=O)cc1 (centres undefined),0.561,0.0347,-0.0872,-0.518,-0.134,0.0412,0.132
O=C(CCl)N[C@H]1CCS(=O)(=O)c2ccccc21,-0.141,-0.134,-0.0599,-0.609,-0.0511,-0.158,0.0852
Cc1ccc(C)c(Oc2ccc(CNC(=O)CCl)cn2)c1.Cl,-0.379,-0.367,-0.187,-0.677,-0.375,-0.886,-0.149
C[C@@H](NC(=O)CCl)c1cccc(C#N)c1,-0.38,0.045,-0.157,-0.912,-0.136,-0.111,-0.0878
CN(Cc1nc2ccccc2[nH]1)C(=O)CCl.Cl,-0.702,0.00766,-0.19,-0.268,0.121,-0.937,0.0427
O=C(CCl)NCC1(c2ccccc2)CC1,0.153,0.117,-0.0752,-0.408,-0.071,-1.08 (active),0.0857
CN(C)S(=O)(=O)c1ccccc1CNC(=O)CCl,-0.154,0.0361,-0.255,-0.178,-0.0151,-0.47,0.0246
CCc1c[nH]c(CNC(=O)CCl)n1.Cl,-0.772,-0.123,-0.363,-0.324,-0.147,-0.736,-0.491
Cl.O=C(CCl)NC1(c2ncccn2)CCC1,-0.0196,0.0134,-0.0112,0.0256,-0.0207,-0.201,0.161
Cc1ccc(CNC(=O)CCl)nc1C.Cl,-0.661,0.353,-0.0639,-0.343,0.102,-0.161,-0.259

# Reference: the supplement of paper PMC11732987, “Enantioselective OTUD7B fragment discovery through chemoproteomics screening and high-throughput optimisation” (Communications Chemistry, 2025)
